Data on 40 compounds can be found in PubChem BioAssay (EPA / NIEHS).

Active and inactive are the calls of the source. Rule for the calls: active = hit-call score of the fitted dose curve at least 0.9, where 1 is the maximum; inactive = score below 0.9.

This assay in a line: ATG_GATA_CIS: Attagene CIS-FACTORIAL HepG2 Assay for human GATA Binding Protein (AID 2282944). Particulars: HepG2 GATA cis-element reporter, Attagene multiplex mRNA; actives raise or lower the signal. As for the experimental part:
ATG_CIS is a cell-based, multiplexed-readout assay that uses HepG2, a human liver cell line, with measurements taken at 24 hours after chemical dosing in a 24-well plate.ATG_GATA_CIS is one of 52 assay component(s) measured or calculated from the ATG_CIS assay. It is designed to make measurements of mRNA induction, a form of inducible reporter, as detected with fluorescence intensity signals by Reverse transcription polymerase chain reaction (RT-PCR) and Capillary electrophoresis technology.Data from the assay component ATG_GATA_CIS was analyzed into 1 assay endpoint. This assay endpoint, ATG_GATA_CIS, was analyzed with bidirectional fitting relative to DMSO as the negative control and baseline of activity. Using a type of inducible reporter, measures of mRNA for gain or loss-of-signal activity can be used to understand the reporter gene at the transcription factor-level as they relate to the gene GATA1. Furthermore, this assay endpoint can be referred to as a primary readout, because this assay has produced multiple assay endpoints where this one serves a reporter gene function. To generalize the intended target to other relatable targets, this assay endpoint is annotated to the dna binding intended target family, where the subfamily is GATA proteins.
Human liver HepG2 cells are transiently transfected with multiple reporter transcription units (MRTUs) in 6-well plates using FuGene 6 reagent (Roche; 3 ml FuGene/1 mg DNA). The MRTU constructs are regulated by a cis-regulating element (promoter). […] A major difference between the CIS and TRANS system is that in CIS activities of endogenous TFs are measured, whereas the TRANS assay evaluates changes in activities of exogenous, chimeric NR-Gal4 proteins. […] At the end of 24 hour incubation, total RNA was isolated using TriZol reagent (Invitrogen). The isolated RNA is then reverse-transcribed using oligo(dT) primer and Mo-MLV reverse transcriptase (Invitrogen) with DNAse I (Ambion) treatment for 30 min. The one-tenth of the produced cDNA was amplified by PCR using Taq DNA polymerase (Invitrogen) and two reporter sequence-specific primers. The PCR products were fluorescently labeled by primer extension with 6-arboxyfluorescein (6-FAM) 5'-labeled reporter sequence-specific primer (2 min at 95 C, 20 s at 68 C and 10 min at 72 C) and these products were digested with 5U of HpaI (New England Biolabs) for 2h at 37 C. The fragments were purified using Qiaquick PCR columns (Qiagen), analyzed on an ABI 3130xL genetic analyzer (Applied Biosystems) with peak positions identified by using a set of X-rhodamine (ROX)-labeled MapMarker1000 molecular weight standards (BioVentures). The raw capillary electrophoresis data was processed using Attagraph software (Attagene).
Turning to `CCCCCOC(=O)CCC`, the result was inactive.

On to `Cc1ccc(C(C)C)cc1O`, for which the call was inactive.

Turning to `O=C(O)CCCCCCCCCCC(=O)O`, the compound was classed as inactive.

Consider `CC1(C)CCC(C)(C)c2cc(C(=O)Nc3ccc(C(=O)O)cc3)ccc21`, for which the compound was classed as inactive.

Take `CC(C=O)Cc1ccc(C(C)C)cc1` (stereo not given): the compound was called inactive.

For `c1ccc(CCCc2ccccn2)cc1`, the outcome was inactive.

Consider `CC(C)CCCCCCCOC(=O)c1ccc(C(=O)OCCCCCCCC(C)C)c(C(=O)OCCCCCCCC(C)C)c1`, for which the call was inactive.

Consider `Nc1cc(Cl)c(O)c(Cl)c1`, for which the compound was classed as inactive.

As for `CC(CN1c2ccccc2Sc2ccccc21)N(C)C` (stereo not given), the compound was called inactive.

Take `CC(C)(C)c1n[nH]c(=S)n(N)c1=O`: the outcome was inactive.

As to `CCCCCCCCCCCCCCCCCC(=O)OCC(CC)CCCC` (stereo not given), the result was inactive.

For `Nc1nc2ccc([N+](=O)[O-])cc2s1`, the compound was classed as inactive.

Regarding `O=C(O)COCCN1CCN(C(c2ccccc2)c2ccc(Cl)cc2)CC1` (stereo not given), the compound was classed as inactive.

`COCCOCCOCCOCCOCCO`: the compound was classed as inactive.

As to `CCOC(=O)c1ccccc1OC`, the result was inactive.

With `OC1C(O)C(O)C(O)C(O)C1O` (stereo not given), the compound was called inactive.

For `CCCCCCCCCCCCSC`, the compound was classed as inactive.

For the compound `CCCCCCC#CC(=O)OC`, the compound was classed as inactive.

Regarding `CN(C)c1ccc(O)c2c1C[C@H]1C[C@H]3[C@H](N(C)C)C(=O)C(C(N)=O)=C(O)[C@@]3(O)C(=O)C1=C2O`, the call was inactive.

Turning to `COc1ccc(O)cc1`, the outcome was inactive.

For orientation: AC50 means the concentration at which the activity in the assay is half-maximal. For `N#Cc1nc(Cl)c(Cl)c(Cl)c1Cl`, the AC50 is 3.71 µM (active).

`CC(C)=CCC[C@](C)(O)[C@@H]1CC=C(C)CC1`: the result was inactive.

Take `C=COCCOCCOCCOC=C`: the result was inactive.

`O=C1CCc2ccccc2O1`: the compound was classed as inactive.

Take `CCCC(C)C=O` (stereo not given): the compound was classed as inactive.

For `CC(C)C(C)(C)C(C)(C)C(C)(C)S`, the compound was classed as inactive.

As to `CC1COc2ccccc2N1C(=O)C(Cl)Cl` (stereo not given), the compound was called inactive.

With `O=C(O)CN(CCN(CC(=O)O)CC(=O)O)CCN(CC(=O)O)CC(=O)O`, the compound was classed as inactive.

With `C[C@H]1C[C@@H]2[C@H]([C@@H](O)C[C@@]3(C)[C@H]2CC[C@]3(O)C(=O)CO)[C@@]2(C)C=CC(=O)C=C12`, the compound was called inactive.

With `O=C(O)c1ccc(C(=O)O)cc1`, the outcome was inactive.

As to `CC(C)c1ccc(C(C)C)cc1`, the outcome was inactive.

On to `O=c1oc(=O)c2cc3c(=O)oc(=O)c3cc12`, for which the compound was called inactive.

For the compound `CCCC[n+]1ccccc1`, the compound was classed as inactive.

With `Nc1cc([N+](=O)[O-])ccc1O`, the compound was classed as inactive.

Regarding `CCCC1CCC(=O)O1` (stereo not given), the compound was classed as inactive.

Take `CSc1nnc(C(C)(C)C)c(=O)[nH]1`: the compound was called inactive.

`O=C(O)c1cccc([N+](=O)[O-])c1`: the compound was called inactive.

As for `CC(=O)C(C)=O`, the compound was classed as inactive.

For `Cc1ncc([N+](=O)[O-])n1C`, the call was inactive.

In the case of `CC(C#N)(CCC(=O)O)N=NC(C)(C#N)CCC(=O)O` (stereo not given), the outcome was inactive.
